Test: binders of probe aFGF2 on microarray, primary screen, stem cell growth factor project, biochemical, small-molecule microarray, fluorescence 635/667 (AID 1067);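 note: measures binding of biotinylated aFGF2 protein to printed compounds on slides; z-score merges feature fluorescence and signal-to-noise across triplicate slides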
Conditions: higher = more signal

Compound	composite z-score
C=CCOC(=O)[C@@H]1[C@H]2C(=O)O[C@H](c3ccccc3)[C@H](c3ccccc3)N2[C@H](c2ccc(OCCOC(=O)[C@H]3C[C@H]4C(=O)N[C@@H](CCCC[N+](C)(C)C)C(=O)N4[C@H]3c3cccc(OCCO)c3)cc2)[C@@]12C(=O)Nc1ccc(I)cc12	-0.0824
COc1ccc([Si](C)(C)[C@H]2[C@H](CC(=O)N3Cc4ccccc4C[C@H]3CO)O[C@@]3(C(=O)N(Cc4cccc(I)c4)c4ccccc43)[C@@H]2C)cc1	-0.0158
C=CCCN(CC#C[C@H]1Oc2ccccc2S(=O)(=O)N2CCC[C@@H]12)S(=O)(=O)c1ccc(C)cc1	-0.0717
C[n+]1ccc2ccc(O)cc2c1	-0.081
COc1ccc([Si](C)(C)[C@@H]2[C@@H](CCO)O[C@]3(C(=O)N(Cc4cccc(N5CCCCC5=O)c4)c4ccccc43)[C@H]2C)cc1	-0.134
Cc1ccc(N2C(=O)c3ccccc3[C@@H](C(=O)NC(C)C)[C@@H]2c2ccc(CO)cc2)nc1	-0.0598

Test: binders of probe aFGF10 on microarray, primary screen, stem cell growth factor project, biochemical, small-molecule microarray, fluorescence 635/667 (AID 1071);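 note: score merges 667 nm spot intensity and signal to noise from triplicate slides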
Conditions: higher = more signal

Compound	composite z-score
C=C(CCCC)/C(=C/C[C@H](OC(C)=O)c1ccc(CO)o1)c1cc(C(=O)OC)ccc1OC	0.525
CC(C)(C)OC(=O)CC[C@]1(C(=O)NCC(O)CO)N=C(c2ccc(OCCCO)cc2)O[C@H]1c1ccccc1CN=[N+]=[N-] (stereo partly specified)	0.922
COC(=O)[C@@]1(Cc2ccc(OC)cc2)[C@H]2c3cc(C(=O)N(C)C)n(Cc4ccc(OC)c(OC)c4)c3C[C@H]2CN1C(=O)c1ccccc1	0.336
[N-]=[N+]=NCc1ccccc1C[C@@]1(C(=O)NCc2ccccc2)N=C(c2ccc(OCCCO)cc2)O[C@@H]1c1ccccc1CN=[N+]=[N-]	0.809
[N-]=[N+]=NCc1ccccc1[C@H]1OC(c2ccc(OCCCO)cc2)=N[C@@]1(Cc1ccccc1)C(=O)O	0.345
NC(=O)NCC#Cc1ccc2c(c1)[C@]1(C(=O)N2)[C@H](C(=O)NC[C@H](O)c2ccccc2)[C@H]2C(=O)O[C@H](c3ccccc3)[C@H](c3ccccc3)N2[C@@H]1c1ccccc1OCCO	0.0263
C=C(C(=O)CC[C@H](OC(=O)c1cccnc1)c1ccccc1OCCO)C(C)C	0.636
COc1ccc([Si](C)(C)[C@@H]2[C@@H](CCO)O[C@]3(C(=O)N(Cc4ccc(N5C(=O)c6cccc7cccc5c67)cc4)c4ccccc43)[C@H]2C)cc1	-0.383
COc1ccc([Si](C)(C)[C@H]2[C@H](CCO)O[C@@]3(C(=O)N(Cc4ccccc4)c4ccc(N5C(=O)COc6ccccc65)cc43)[C@@H]2C)cc1	0.264
O=C1C2C=CC(C(O)c3ccccn3)N(Nc3ccccc3F)C2C(=O)N1c1ccccc1 (stereo unspecified)	0.4
CN(C)CCCC[C@@H]1NC(=O)[C@@H]2C[C@H](C(=O)NCCCCCN)[C@H](c3ccc(O)cc3)N2C1=O	-0.285
O=C(NCC(O)CO)[C@@]1(Cc2ccccc2)COC(c2ccc(OCCCO)cc2)=N1 (stereo partly specified)	0.138
CCOC(=O)N1C(c2ccc(OCCCO)cc2)=NC(C(=O)OC)N1C(=O)OCC (stereo unspecified)	0.683
CO[C@H]1O[C@H](CO)[C@@H](OC(=O)Nc2cccc(F)c2)[C@H](OC(=O)Nc2ccccc2-c2ccccc2)[C@@H]1OC(=O)Nc1ccccc1-c1ccccc1	0.669
O=C1OCC=C[C@H]2OC34C=CCN(c5ccc6ccccc6c5)C(=O)[C@H]3N(CCO)C(=O)[C@@H]4[C@@H]12 (stereo partly specified)	-0.361
COc1cc2c(cc1O)C(c1ccc(CN3CCCC3)cc1)N(Cc1sc3ccccc3c1Cl)CC2 (stereo unspecified)	0.156
O=C1OCC=C[C@H]2OC34C=CCN(c5ccc(Cl)cc5)C(=O)[C@H]3N(CCCO)C(=O)[C@@H]4[C@@H]12 (stereo partly specified)	-0.573
NC(=O)[C@@]1(CCS(=O)(=O)c2ccccc2)N=C(c2ccc(OCCCO)cc2)O[C@H]1c1ccccc1	0.58

Compound	composite z-score
CC(=O)NCCCC[C@@H]1NC(=O)[C@@H]2C[C@H](C(=O)NCc3ccc(F)cc3)[C@H](c3ccc(O)cc3)N2C1=O	0.639
O=C1OCCC=C[C@H]2OC34C=CCN(c5ccc6ccccc6c5)C(=O)[C@H]3N(CCCCCCO)C(=O)[C@@H]4C12 (stereo partly specified)	-0.367
Cc1ccc(F)cc1S(=O)(=O)N[C@@H]1CCN(Cc2ccc(C(F)(F)F)cc2)C1	-1.06
CC(C)NC(=O)[C@@]1(c2ccc([N+](=O)[O-])cc2)CC(=O)N(C(C)C)[C@@H]1c1ccc(CO)cc1	-0.218
C=CCC(OC(C)=O)[C@@H]1[C@@H](N(Cc2ccc(-c3ccccc3)cc2)C(=O)c2ccc(C)cc2)c2cc(OCCCO)ccc2N1C(=O)c1ccc2ccccc2n1 (stereo partly specified)	0.199
C=CCC(OC(C)=O)[C@@H]1[C@@H](N(Cc2cc3ccccc3o2)C(=O)c2ccc(C)cc2)c2cc(OCCCO)ccc2N1C(=O)c1ccc(-c2ccccc2)cc1 (stereo partly specified)	0.18
COCCCNC(=O)[C@@]1(Sc2ccc(C)cc2)CC(=O)N(Cc2ccccc2)[C@@H]1c1ccc(CO)cc1	0.738
COc1ccc(C(=O)Nc2cccc(CN3C(=O)[C@@]4(O[C@@H](CCn5cc([C@H](O)c6ccccc6)nn5)[C@H]([Si](C)(C)c5ccc(OC)cc5)[C@H]4C)c4ccccc43)c2)cc1	0.335
CN1C(=O)C2C=CC(C(O)c3ccccc3)N(NC(=O)OC(C)(C)C)C2C1=O (stereo unspecified)	0.268
[N-]=[N+]=NCc1ccccc1C[C@]1(C(=O)NCc2ccccc2)COC(c2ccc(OCCCO)cc2)=N1	0.157
C=CC[C@@]1(C(=O)NCCN2CCOCC2)N=C(c2ccc(OCCCO)cc2)O[C@@H]1c1ccccc1CN=[N+]=[N-]	0.455
C=CCOC(=O)[C@@H]1[C@H]2C(=O)O[C@H](c3ccccc3)[C@H](c3ccccc3)N2[C@H](c2ccc(OCCOC(=O)[C@H]3C[C@H]4C(=O)N[C@@H](CCCC[N+](C)(C)C)C(=O)N4[C@H]3c3cccc(OCCO)c3)cc2)[C@@]12C(=O)Nc1ccc(I)cc12	0.651
COc1ccc([Si](C)(C)[C@H]2[C@H](CC(=O)N3Cc4ccccc4C[C@H]3CO)O[C@@]3(C(=O)N(Cc4cccc(I)c4)c4ccccc43)[C@@H]2C)cc1	0.142
C=CCCN(CC#C[C@H]1Oc2ccccc2S(=O)(=O)N2CCC[C@@H]12)S(=O)(=O)c1ccc(C)cc1	0.61
C[n+]1ccc2ccc(O)cc2c1	0.0493
COc1ccc([Si](C)(C)[C@@H]2[C@@H](CCO)O[C@]3(C(=O)N(Cc4cccc(N5CCCCC5=O)c4)c4ccccc43)[C@H]2C)cc1	0.877
Cc1ccc(N2C(=O)c3ccccc3[C@@H](C(=O)NC(C)C)[C@@H]2c2ccc(CO)cc2)nc1	0.079

Source: PubChem BioAssay
